The source of these data is PubChem BioAssay AID1903 (Southern Research Specialized Biocontainment Screening …, 2009).

Among all 310,000 compounds or so, about 1,200 (0.39%) were called active. These entries were drawn from the full list. Results with a measured potency or affinity are listed apart. Values without a mark were called inactive. The rule behind the calls is not given here.

The test deals with Large T antigen (Simian virus 40) (UniProt P03070). Briefly: SV40 large T antigen inhibitors, biochemical (AID 1903). Conditions: SV40 large T antigen ATPase/helicase inhibition assay; at 20 µM; hits give high values.
Large T antigen (Simian virus 40), sequence (P03070 whole entry, looked up): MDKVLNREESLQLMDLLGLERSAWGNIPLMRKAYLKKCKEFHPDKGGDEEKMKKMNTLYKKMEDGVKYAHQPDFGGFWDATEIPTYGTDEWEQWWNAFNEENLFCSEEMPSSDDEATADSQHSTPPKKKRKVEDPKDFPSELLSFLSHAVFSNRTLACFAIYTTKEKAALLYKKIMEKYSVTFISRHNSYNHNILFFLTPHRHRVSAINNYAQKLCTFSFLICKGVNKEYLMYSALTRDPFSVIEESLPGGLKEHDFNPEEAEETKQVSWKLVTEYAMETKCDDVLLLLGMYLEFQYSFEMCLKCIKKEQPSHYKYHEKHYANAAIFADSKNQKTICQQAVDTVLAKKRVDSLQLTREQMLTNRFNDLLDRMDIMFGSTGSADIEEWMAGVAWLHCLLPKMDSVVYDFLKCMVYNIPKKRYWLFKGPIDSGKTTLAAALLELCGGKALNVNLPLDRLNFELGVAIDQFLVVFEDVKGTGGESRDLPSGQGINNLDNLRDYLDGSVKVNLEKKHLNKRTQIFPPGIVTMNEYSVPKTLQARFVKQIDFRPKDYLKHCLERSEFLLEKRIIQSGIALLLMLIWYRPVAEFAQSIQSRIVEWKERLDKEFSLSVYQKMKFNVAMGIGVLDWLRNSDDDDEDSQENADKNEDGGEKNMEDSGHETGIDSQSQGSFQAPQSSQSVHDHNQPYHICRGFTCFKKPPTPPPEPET
Take `Cc1ccc(C(=O)/C=C/c2ccc(-c3ccccc3[N+](=O)[O-])o2)cc1`: the inhibition is -1.93%.

For `CCSC1=N/C(=C\c2ccc(-c3ccccc3[N+](=O)[O-])o2)C(=O)S1`, the inhibition is 45.4%.

With `CCN1C(=O)/C(=C\c2ccc(-c3ccc([N+](=O)[O-])cc3OC)o2)SC1=Nc1cccc(C(=O)O)c1`, the inhibition is 13.7%.

Consider `COC(=O)c1ccccc1-c1ccc(/C=C2\C(=O)N(c3ccccc3)N=C2c2ccccc2)o1`, for which the inhibition was -14%.

For `CC1=NN(c2ccc(Br)cc2)C(=O)/C1=C/c1ccc(-c2ccccc2C(=O)O)o1`, the inhibition is 33.3%.

Turning to `COc1ccc(OC)c(CNc2ccc([N+](=O)[O-])cc2C)c1`, the inhibition was -3.94%.

Regarding `COc1ccc(Br)cc1S(=O)(=O)n1c([N+](=O)[O-])cnc1C`, the inhibition is -1.15%.

For the compound `C=CCn1cccc(C(=O)Nc2ccc(C)c(C)c2)c1=O`, the inhibition was 10.4%.

For `Cc1ccc(CNC(=O)COC(=O)Cc2ccc(-c3ccccc3)cc2)cc1`, the inhibition was 1.94%.

On to `CCc1nnc(NC(=O)CCN2C(=O)C3CCCCC3C2=O)s1` (configuration not stated), for which the inhibition is 8.24%.

Take `CCOC(=O)C(C)Sc1nc2c(c(=O)[nH]c(=O)n2C)n1C/C=C(/C)Cl` (configuration not stated): the inhibition is 0.445%.

As for `CN(C)/C=C/c1oc2ccc(O)cc2c1[N+](=O)[O-]`, the inhibition is 32%.

For the compound `CC(=O)Oc1ccc2oc(/C=C/N(C)C)c([N+](=O)[O-])c2c1`, the inhibition was 13%.

For the compound `OC(COc1ccc(CNCCc2ccccc2F)cc1)CN1CCCCC1` (configuration not stated), the inhibition was 5.86%.

Consider `COCCNC(=S)N/N=C(\C)c1ccc(OC)cc1`, for which the inhibition is 13.8%.

For the compound `COCCNC(=S)N/N=C(\C)c1ccc(OC(F)F)cc1`, the inhibition was 21.1%.

With `COC(=O)c1ccccc1NC(=O)CSc1n[nH]c(C)n1`, the inhibition is 0.8%.

In the case of `Cc1ccc(Cl)cc1NC(=O)C(NS(=O)(=O)c1cccs1)c1ccccc1` (configuration not stated), the inhibition is 3.94%.

Turning to `CC(C)C(NS(=O)(=O)c1ccc2c(c1)OCCCO2)C(=O)O` (configuration not stated), the inhibition is -3.36%.

`Nc1ccc2nc(-c3ccc(-c4nc5ccc(N)cc5[nH]4)cc3)[nH]c2c1`: the inhibition was 12.1%.

Consider `Nc1ccc2nc(-c3ccc(Cl)cc3)[nH]c2c1`, for which the inhibition was 28%.

As to `Cc1ccc(-n2nc(C(=O)O)nc2-c2ccccc2)cc1`, the inhibition was 38%.

With `Cc1cc(=O)nc2c3ccccc3n(CC(=O)NCCC3=CCCCC3)n12`, the inhibition was 2.66%.

For the compound `COc1ccc(S(=O)(=O)N2CCOC2CNC(=O)C(=O)NCCc2ccccc2)cc1C` (configuration not stated), the inhibition is 6.95%.

For `CN1CCN(/N=C/c2c3ccccc3c(Cl)c3ccccc23)CC1`, the inhibition is 1.67%.

As to `Cc1ccc(O)c(N=Cc2cc(Cc3ccccc3)cc([N+](=O)[O-])c2O)c1`, the inhibition is 15.2%.

As for `COc1cccc(C=Nc2ccc3c(c2)OCCO3)c1O`, the inhibition was 21.9%.

Turning to `C=Cc1ccc(N=Cc2c(O)ccc3ccccc23)cc1`, the inhibition was -18.3%.

With `O=C(O)c1ccc(N=Cc2c(O)ccc3ccccc23)cc1`, the inhibition is 6.09%.

For `O=[N+]([O-])c1ccc(N2CCOCC2)cc1NCc1ccccc1`, the inhibition was 5.38%.

With `CN1CCN(CC(=O)N/N=C\c2c[nH]c3ccccc23)CC1`, the inhibition was 5.96%.

Take `COc1cccc(/C=N/N2CCOCC2)c1O`: the inhibition is 3.29%.
